Tg IFNy HTS: inhibitors of Toxoplasma gondii growth with IFN-gamma. Toxoplasma gondii growth in IFN-gamma-treated host cells; stronger effect = lower value. activity change, negative = inhibition, % (no concentration beside the values). 69,000 tested, 3.8% active. AID 1259416; in the data active = activity change below about -70%, passing the limit was not always enough;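 note: host cells are HeLa cells infected with Toxoplasma gondii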
Starred values were filed as active, the others as inactive; i = inactive. This is one part of a sample in which hits are shown more often than they occur.

SMILES	Tg IFNy HTS
Cn1ccnc1C(NC(=O)CCc1nc(-c2ccccn2)no1)c1ccc(F)cc1 (stereo not given)	-37
Cc1ccc(F)cc1S(=O)(=O)N1CCC(c2nc(C(=O)N3CCCCC3)c(C)o2)CC1	-77*
CCOC(=O)c1cccc(NC(=O)c2ccccc2OCC)c1	-34
FC(F)(F)c1cc(-c2ccc(-c3ccn[nH]3)o2)cc(C(F)(F)F)c1	-106*
CCCN1C(=O)CCc2cc(NC(=O)c3cc(SC)ccc3Cl)ccc21	11
Cn1c(CC2CCNCC2)nnc1CN1CCc2c([nH]c3ccccc23)C1	5
CCOC(=O)C1=C(C)NC(C)=C(C(=O)OC)C1c1cccc([N+](=O)[O-])c1 (stereo not given)	-2
CC(C)CN1C(=O)CCc2cc(NC(=O)c3cc(F)ccc3Cl)ccc21	-40
CCN(CC)C(=O)C1(Cc2cccc(-c3cccnc3)c2)CCN(S(=O)(=O)N(C)C)C1 (stereo not given)	-2
Cc1nc(N2CCOCC2)nc2c1COCC21CCN(c2ncc(F)cn2)C1 (stereo not given)	-1
Nc1cc2cc(F)ccc2nc1C1CCN(C(=O)c2cscn2)CC1	105
O=C(c1nc(-c2cccc(F)c2)n2c1CCCCC2)N1CCCCCC1	-87*
O=C(Cn1cccnc1=O)N1CCC(c2cc(Cc3ccccc3)[nH]n2)CC1	-4
Cc1nc2ccc(NC(=O)CCn3ncc4c3CCCC4)cc2s1	-3
CCC(C(=O)N1CCC2(CC1)Nc1ccc(Cl)cc1-n1cccc12)c1ccccc1 (stereo not given)	-128*
Cc1cc(C)n(Cc2nc(-c3ccc(NC(=O)C4CCC4)cc3)oc2C)n1	87
Fc1ccc(CSc2nc(Nc3ccc(F)cc3)c3ccccc3n2)cc1	-40
CN(Cc1cnc2c(-c3ccccc3)cnn2c1)Cc1cccc2ncccc12	-48
CS(=O)(=O)N1CCC(NC(=O)CC2C(=O)NCCN2Cc2ccccc2)CC1 (stereo not given)	1
CC(C)(C)c1nc2ccccc2c2nnc(SCc3ccccn3)n12	-79*
CC(=O)c1cccc(NC(=O)Nc2nc(SCc3ccc(F)cc3)ns2)c1	-107*
CCOCC1c2c(ncn2C(C)C)CCN1C(=O)C1CC1 (stereo not given)	-14
Cc1nn(-c2ccc3ccccc3n2)c2c1C(=O)CC(C)(C)C2	-95*
O=C1c2ccc3c4c(ccc(c24)C(=O)N1C1CCCCC1)CC3	-7
CCc1cnc(N2CCC3(CC2)OC(C(=O)NCC(C)C)Cn2ccnc23)nc1 (stereo not given)	-103*
SMILES	Tg IFNy HTS
COC(=O)c1cccc(CN2CC[C@@H](c3ccc(F)cc3)[C@H](O)C2)n1	1
CC(C)CN1C[C@@H]2CN(S(=O)(=O)Cc3ccccc3)C[C@H]2C1=O	-7
CCOC(=O)c1cnc2c(-c3ccccc3)c(C(F)(F)F)sc2c1N1CCOCC1	-93*
O=S(=O)(NCCc1csc(-c2cccc(F)c2)n1)c1cccc(Cl)c1	-14
CC(NC(=O)CSCc1ccccc1Cl)c1nncn1C (stereo not given)	-14
C[C@@H]1CN([C@H](C)CO)C(=O)c2cccc(NC(=O)C3CCOCC3)c2O[C@@H]1CN(C)C(=O)Nc1cccc2ccccc12	-8
CCSc1nc(CC(=O)NCCc2c[nH]c3ccccc23)cs1	27
C=C(C)CNC(=O)CC1COc2ccc(C(=O)N3CCOCC3)cc2N1C (stereo not given)	9
O=C(Cn1ncc2c(N3CCN(c4ccccn4)CC3)ncnc21)NCc1ccc(F)cc1Cl	117
Fc1cnc(N2CCC3OCCCC3(COc3ccccn3)C2)nc1 (stereo not given)	-18
CN(CCn1cccn1)c1nc(-c2cccnc2)nc2c1cnn2C	-40
COC(C)CN(C)C(=O)c1oc2cc(C)ccc2c1C (stereo not given)	17
CSc1ccc(CNC(=O)c2c(C)noc2C)s1	-33
CCC(=O)N1CCC2(CC1)C(=O)Nc1ccc(C(=O)NC3CC3)cc12	3
Cc1oc2cc(O)cc(O)c2c(=O)c1-c1ccccc1	261
CC1=C(C(=O)NCCCN2CCC(N3CCCCC3)CC2)C2(CCCCC2)OC1=O	18
C[C@]12CC[C@@H]3c4cc(O)c(O)cc4CC[C@H]3[C@@H]1CC[C@@H]2O	-67
COc1ccc(NC(=O)c2nc3c(n2C)CCN(C(=O)C2CC2)C3)cc1	-16
Cc1c(C(=O)N2CC(C)CC(C)C2)oc2ccc3c(c12)C(=O)CC1(CCCCC1)O3 (stereo not given)	-51
CCOC(=O)N1CCC2(CC1)OC(=O)C(C)=C2C(=O)NCc1ccc(OC)cc1	34
COc1cccc(-c2nc3c(s2)CN(S(=O)(=O)c2cc(C)cc(C)c2)CC3)c1	-85*
O=C(c1cn[nH]c1-n1cnnn1)N1CCCC(CCc2ccc(F)cc2)C1 (stereo not given)	-13
COc1cccc(-c2nccn2CCc2cnc[nH]2)c1OC	8
CC(C)(C)OC(=O)N1CCc2[nH]nc(Nc3ccccc3)c2C1	-5
O=C(COc1ccc(Cl)cc1)N1CCC2(CC1)Nc1ccccc1-n1cccc12	-8
SMILES	Tg IFNy HTS
CC1CCN(C(=O)c2nc(-c3ccc(Cl)cc3)n3c2CCCCC3)CC1	22
CN1CC2(CCC1=O)CCN(S(=O)(=O)C1CC1)CC2	-46
COc1ccc(Oc2ccc(C(=O)NCCc3ccccn3)cc2)cc1	-54
FC(F)(F)Oc1ccc(OCc2n[nH]c(=S)o2)cc1	-35
CSc1cccc(NC(=O)N2CCC3(CC2)Nc2cc(F)ccc2-n2cccc23)c1	i
C=CCN(Cc1cnc(-c2cccc(C)c2)nc1)Cc1ccco1	-30
O=C(c1ccncc1)N1CCCC(c2nc(-c3cccnc3)no2)C1 (stereo not given)	-8
CCN(CC)C(=O)CC1CC2(CCN(Cc3ccccn3)CC2)c2ccccc21 (stereo not given)	-6
Cc1ccc(S(=O)(=O)N2CCC3(CC2)Nc2cc(F)ccc2-n2cccc23)c(C)c1	-5
OCC1OC2OC3C(CO)OC(OC4C(CO)OC(OC5C(CO)OC(OC6C(CO)OC(OC7C(CO)OC(OC8C(CO)OC(OC1C(O)C2O)C(O)C8O)C(O)C7O)C(O)C6O)C(O)C5O)C(O)C4O)C(O)C3O (stereo not given)	27
Cc1nn(CC(=O)NCc2ccc(-n3cccc3)cc2)c(C)c1Br	-16
Cc1cccc(NC(=O)C(=O)NCCc2sc(-c3cccc(C)c3)nc2C)c1	-16
CCN1c2cc(C)ccc2-n2cccc2C12CCN(C(=O)Nc1cccc(Cl)c1)CC2	-82*
COc1ccc(NC(=O)C(=O)NCCc2sc(-c3ccccc3)nc2C)cc1	117
CCN1c2cc(C)ccc2-n2cccc2C12CCN(C(=O)Nc1ccc(F)c(Cl)c1)CC2	0
CCN1c2cc(C)ccc2-n2cccc2C12CCN(C(=O)Nc1cccc(OC)c1)CC2	-59
O=C(c1ccc(Br)cc1)N1CCc2c([nH]c3ccccc23)C1c1ccc(Cl)cc1 (stereo not given)	-95*
Fc1ccc(-c2nnc(-c3nc(NCc4ccco4)c4ccccc4n3)o2)cc1	-86*
COC(=O)c1cc(OC)c(OC)cc1NC(=O)Nc1ccc(OC)cc1OC	8
